Screens from PubChem.
DT40 TDP1 no CPT: qHTS for Inhibitors of human tyrosyl-DNA phosphodiesterase 1 (TDP1): qHTS in cells in absence of CPT; AID 686978, 2013; Potency, µM (top dose mostly 46.2 µM), inactives show at the top dose activity change, negative = growth inhibition, actives largely listed as inhibitors; 420,000 tested, 15% active; DT40 Tdp1-/- hTDP1 cells, no CPT, ATP luminescence, 48 h; also: potency is read from the fitted curve at half-maximal effect; nearly all actives have a fitted effect of over 55% in size
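Compound effects on proliferation are scored in DT40 Tdp1-/-;hTDP1 cells in the absence of CPT. ATP levels (CellTiter-Glo luminescence) are recorded after a ≥48 hr, 37 °C incubation.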
TDP1 inh: qHTS Assay for Inhibitors of Tyrosyl-DNA Phosphodiesterase (TDP1); Tyrosyl-DNA phosphodiesterase 1 (Homo sapiens), Q9NUW8; recombinant TDP1, AlphaScreen DNA substrate cleavage; Potency, µM (highest dose often 130 µM), inactives show top-dose activity change, negative = inhibition, most hits filed as inhibitors; 350,000 tested, 0.28% active; also: potency is read from the fitted curve at half-maximal effect; nearly all actives have a fitted effect of over 40% in size
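Recombinant human Tdp1 (E. coli-expressed, 1 nM final) preincubated with compounds 15 min at room temperature, then 5'-biotin/3'-phosphotyrosine-FITC DNA substrate (15 nM final) added for 5 min. AlphaScreen beads (10 ug/ml final) added 10 min; cleavage lowers signal.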
CtBP-E1A inh: qHTS Assay for Inhibitors of the CtBP/E1A Interaction; CtBP / adenovirus E1A interaction (AlphaScreen); AlphaScreen GST-E1A/His-CtBP binding, 1536-well; hits give low values; activity change, % (test concentration not listed); 340,000 tested, 0.49% active; in the data active = activity change below about -65%; inconclusive = mostly about -30% to -63%
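Steps: dispense buffer (Tris pH 8.0, NaCl 300 mM, TCEP 1 mM, BSA, Tween 20); add 5X protein mix (GST-E1A, His-CtBP, 125 nM each); pin 23 nL compound; 2 h at 37 °C, dark; add 5X beads (50 ug/mL); 1 h; read.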
IL1B secr inh: qHTS for Inhibitors of Inflammasome Signaling: IL-1-beta AlphaLISA Primary Screen; THP-1 LPS/ATP IL-1B secretion, AlphaLISA, 16 h; hits give low values; activity change, % at 57.5 µM; 360,000 tested, 4.7% active; AID 743279, 2014; in the data active = activity change below about -50%; inconclusive = mostly about -30% to -49%
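Secreted IL-1B measured by AlphaLISA bead assay after 16 h compound exposure of THP-1 cells; compounds (final up to 57.5 uM) added 1 h before LPS (250 ng/mL) and ATP (1.25 mM) stimulation; lower signal means less secretion.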
DT40 TDP1 CPT: qHTS for Inhibitors of human tyrosyl-DNA phosphodiesterase 1 (TDP1): qHTS in cells in presence of CPT | Potency, µM (top dose mostly 46.2 µM), without a hit: at the top dose activity change, negative = growth inhibition, most hits filed as inhibitors | chicken DT40 Tdp1-/-;hTDP1 cells + 20 nM CPT, ATP luminescence, 48 h | 420,000 tested, 12% active; also: potency is read from the fitted curve at half-maximal effect; nearly all actives have a fitted effect of over 55% in size
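Chicken DT40 Tdp1-/- cells complemented with human TDP1, 400 cells/well, exposed to compounds plus 20 nM camptothecin for at least 48 h at 37 C; viability read as ATP content by CellTiter-Glo luminescence.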
Six1-Eya2 blk: qHTS Assay for Inhibitors of the Six1/Eya2 Interaction; AlphaScreen GST-Six1/His-Eya2 binding, biochemical; hits give low values; activity change, % (no concentration beside the values); 360,000 tested, 0.56% active; in the data active = activity change below about -65%; inconclusive = mostly about -30% to -63%
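Six1/Eya2 binding was read as AlphaScreen signal after compounds were pinned into GST-Six1 plus His-tagged Eya2 (5X stock 250/500 nM) in pH 8.0 Tris/NaCl/TCEP buffer, beads added, then incubated 1 h, 37 C, dark.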
* hit, by the source's call; ? = inconclusive; . = no result given; [ ] = another dose, or the depositor's remark. An excerpt weighted towards active compounds, which were near 18% of everything screened. Unless noted, calls follow the shape of the dose curve; as a rule, active = well fitted curve in the direction sought with a large enough effect; inconclusive = small, poorly fitted or top-dose-only effect, or another doubt; inactive = no such curve, though single readings can be large; an effect the other way counts as inactive or inconclusive. % is scaled to controls: 0 for no effect and ±100 for the full control effect.

SMILES | DT40 TDP1 no CPT | TDP1 inh | CtBP-E1A inh | IL1B secr inh | DT40 TDP1 CPT | Six1-Eya2 blk
O=C(CCSc1ccc(Cl)cc1)c1ccco1 | 2.1µM* | . | . | -96* | 2.1µM* | 10
O=C(Nc1ccc(Oc2ccccc2)cc1)c1csc([C@@H]2C[C@H](O)[C@@H](CO)O2)n1 | ? | . | 2 | 64 | ? | 3
COc1cccc(-c2cc3nc(NCCN4CCCC4)n(C)c(=O)c3s2)c1 | 23µM* | . | -23 | ? | ? | 1
CCOc1cnn(-c2cc(Oc3ccc(C)cc3)ncn2)c(=O)c1Cl | -25% | 1% | -7 | -1 | 2% | 0
Fc1ccc(Oc2cnc3ccccc3n2)cc1 | -24% | 4% | 22 | 32 | -2% | 10
O=C(N/N=C/c1cc2c(cc1Cl)OCO2)c1ccc2c(c1)OCCO2 | ? | 4% | -8 | -58* | -5% | -10
CCOC(=O)N1CCc2c(sc(NC(=O)C3COc4ccccc4O3)c2C(N)=O)C1 (centres undefined) | ? | -3% | -4 | -5 | ? | -6
Cc1ccc(C(=O)Cn2nnc3ccccc32)cc1 | -19% | 2% | 2 | -16 | 1% | -3
CCOC(=O)c1ccc(N/N=C/c2cc(Br)cc([N+](=O)[O-])c2O)cc1 | ? | 11% | -11 | 5 | -15% | -12
COc1ccc(C(=O)Nc2cc(-c3nc4ncccc4o3)ccc2C)cc1Br | ? | 1%[12.3 µM] | . | . | ? | .
O=C(c1ccc2c(c1)N(Cc1ccc(Cl)cc1)C(=O)c1ccccc1S2=O)N1CCN(c2ccccc2F)CC1 (centres undefined) | 21µM* | 1% | . | . | 23µM* | .
CCc1ccccc1NC(=O)CN1C(=O)CCn2nc(-c3cccn3C)cc21 | -2% | 5% | . | . | 1% | .
COc1cc(CN(C)c2ncnc3sccc23)ccc1OC(F)F | 12µM* | . | 10 | 0 | 16µM* | -9
COc1ccccc1CN1[C@@H](CC(=O)O)c2ccccc2S1(=O)=O | -17% | . | 3 | 41 | ? | 4
CCOc1ccc(CC2CCC(=O)NC2=O)cc1 (centres undefined) | -1% | 4% | . | -7 | -5% | 0
CCOC(=O)c1c(C)sc(-c2c(-c3ccc(OC)c(F)c3)[nH]c3c2c(=O)[nH]c(=O)n3C)c1O | 16µM* | -2% | . | . | 16µM* | .
O=C(N/N=C/c1ccc[nH]1)c1ccc(COc2cccc3cccnc23)cc1 | -47% | 0% | -20 | -89* | -16% | -25
COC(C/C=C/C(=O)COCc1ccccc1)OC | ? | 4% | -1 | -87* | 15µM* | 0
Cc1cc(/C=C(/C#N)c2nc3ccccc3[nH]2)c(C)n1-c1cccc([N+](=O)[O-])c1 | 13µM* | -2% | ? | -62* | 16µM* | 0
COc1ccc(N=CC2CCCCC2=O)c([N+](=O)[O-])c1 (centres undefined) | ? | . | ? | -85* | ? | ?
Cc1sc2nc(Cc3ccccc3)[nH]c(=O)c2c1-c1ccccc1 | -16% | 3% | 9 | 0 | -11% | 6
Fc1ccc(CNC(=S)Nc2ccc(Cl)cc2)cc1 | ? | 2% | 3 | -16 | ? | 5
N#Cc1ccccc1OCC(=O)Nc1cccc(S(=O)(=O)N2CCCC2)c1 | ? | 0%[56.1 µM] | -1 | -3 | 16µM* | -3
